# NPC1 prom act – activates the NPC1 promoter. Huh7 NPC1 promoter luciferase reporter, 24 h. hit rate 2.4% among 320,000. Potency, µM (series often up to 9.22 µM), for inactives: at the highest dose activation, hits mostly activators; note: % of control where 0% means no effect; nearly all actives have a fitted effect of over 60% in size
#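 Readout is luciferase luminescence, reflecting NPC1 promoter activation in stably transfected Huh7 cells after 24 h compound exposure at 37 °C in reduced-serum medium with 10% FBS.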
# ELG1 genotoxic – genotoxicity induction in ELG1-luciferase HEK293T cells; HEK293T ELG1-luciferase reporter, luminescence, 16 h; Potency, µM (series often up to 46 µM), without a hit: at the top dose activity change, positive = activation, most hits filed as activators; hit rate 1.3% among 330,000; note: % of control where 0% means no effect; nearly all actives have a fitted effect of over 60% in size
#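 Luminescence read-out: rising ELG1-luciferase signal, reflecting elevated ELG1 protein under genetic stress, flags genotoxic compounds. Cells were treated for 16 hr at 37 °C before ONE-Glo detection.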
# Luc counter – Kinase-Glo luciferase inhibition (counter-screen). Kinase-Glo luciferase, ATP luminescence, 8 min. Potency, µM (top dose mostly 38.3 µM), without a hit: at the top dose activity change, negative = inhibition, hits mostly inhibitors. hit rate 0.28% among 200,000. AID 1379; note: % is set by controls: 0 for no effect and ±100 for the full control effect; nearly all actives have a fitted effect of over 60% in size
#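 Compound is pinned into ATP-containing buffer (10 uM ATP, imidazole pH 7.2, 7 mM MgCl2). Kinase-Glo luciferase reagent is then added. Light output is recorded following an 8-min room-temperature incubation.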
# FLuc counter – counter-screen for miR-21 project: firefly luciferase inhibitors or activators | purified FLuc, Km substrates, luminescence inhibition | Potency, µM (titrated, usually from 57.5 µM), for inactives: top-dose activity change, negative = inhibition, most hits filed as inhibitors | hit rate 6.9% among 360,000 | AID 588342;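 note: plate controls were vehicle for no effect and reference inhibitor for full effect; nearly all actives have a fitted effect of over 55% in size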
# Target sequence (P08659 whole entry, looked up): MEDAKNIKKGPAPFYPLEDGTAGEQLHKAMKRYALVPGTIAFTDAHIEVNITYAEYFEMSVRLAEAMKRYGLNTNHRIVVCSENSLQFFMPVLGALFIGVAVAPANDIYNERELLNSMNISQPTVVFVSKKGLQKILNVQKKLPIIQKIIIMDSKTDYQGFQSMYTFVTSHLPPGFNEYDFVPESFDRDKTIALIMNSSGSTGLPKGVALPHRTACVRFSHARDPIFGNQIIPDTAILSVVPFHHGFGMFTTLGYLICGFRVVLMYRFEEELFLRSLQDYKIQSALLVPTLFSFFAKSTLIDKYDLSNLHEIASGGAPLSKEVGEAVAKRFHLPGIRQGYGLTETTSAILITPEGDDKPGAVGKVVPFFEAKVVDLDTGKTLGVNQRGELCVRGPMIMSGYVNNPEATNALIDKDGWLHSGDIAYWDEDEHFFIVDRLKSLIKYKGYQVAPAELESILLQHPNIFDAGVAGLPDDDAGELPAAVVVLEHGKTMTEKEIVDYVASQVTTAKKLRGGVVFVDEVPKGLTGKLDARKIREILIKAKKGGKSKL
#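 Biochemical qHTS of compounds, final roughly 60 µM downward over six points, against 10 nM purified firefly luciferase using Km concentrations of substrates (10 uM D-luciferin, 10 uM ATP) in Tris acetate pH 7.5 buffer; luminescence output.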
# SMN2 splice enh – enhancers of SMN2 splice variant expression | hit rate 2.8% among 210,000 | Potency, µM (titrated, usually from 46.1 µM), for inactives: at the highest dose activity change, positive = activation, most hits filed as activators | HEK293 SMN2-luciferase splicing reporter, luminescence, 30-36 h; note: % of control where 0% means no effect; nearly all actives have a fitted effect of over 55% in size
#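 HEK293 cells carry an SMN2 minigene-luciferase reporter in which exon 7 inclusion puts luciferase in frame. Cells were seeded at 2000 cells/well, attached for 10-12 hours, then exposed to compounds for 30-36 hours at 37C before ONE-Glo luminescence.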
# Rab9 prom act – activates the Rab9 promoter | Potency, µM (series often up to 9.22 µM), inactives show at the highest dose activation, negative = inhibition, actives largely listed as activators | AID 485297 | Huh7 Rab9 promoter-luciferase reporter, luminescence, 24 h | hit rate 2.8% among 320,000; note: % of control where 0% means no effect; nearly all actives have a fitted effect of over 60% in size
#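 Cell-based reporter: Huh7 stable for Rab9 promoter-driven luciferase, plated in reduced-serum medium with 10% FBS at 1500 cells/well, compound-treated 24 h at 37 °C, luminescence read after 10 min reagent.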
# Active calls of the source: *; ? = inconclusive; . = no result shown; [ ] = another dose, or the depositor's remark. Rows were chosen to be rich in hits. Some 7.5% of all compounds tested hit in one or more screens of this group. Calls come from the whole dose curve; as a rule, active = well fitted curve in the direction sought with a large enough effect; inconclusive = small, poorly fitted or top-dose-only effect, or another doubt; inactive = no such curve, though single readings can be large; an effect the other way counts as inactive or inconclusive. Potency is the fitted concentration of half-maximal effect.
SMILES,NPC1 prom act,ELG1 genotoxic,Luc counter,FLuc counter,SMN2 splice enh,Rab9 prom act
O=C1OC(c2ccc(F)cc2)=N/C1=C\c1ccc(Br)o1,-11%,0%,0%,6µM*,8%,-1%
Cc1c(Cl)c([N+](=O)[O-])nn1Cc1ccc(C(=O)N/N=C\c2cccc(Br)c2)o1,1%,-8%,0%,7.6µM*,10%,-4%
Cc1ccc2cccc(OCC(=O)Nc3ccc4c(c3)OCO4)c2n1,6%,-7%,-2%,-19%,-17%,-3%
CCN(CC(=O)Nc1c(F)cccc1F)C(=O)CCSc1ccc(F)cc1,-5%,0%,.,3%,.,-5%
COC(=O)Cn1c(=NC(=O)c2ccc([N+](=O)[O-])s2)sc2cc(Br)ccc21,-4%,10%,1%,-18%,17%,-2%
CC(C)(C)c1ccc(/C=C/C(=O)NC2=NCCS2)cc1,0.5µM*,?,-4%,0.76µM*,?,0.4µM*
COc1ccc2oc(C(=O)N(C)Cc3ccc(OC(F)F)cc3)c(C)c2c1,2%,14%,.,-21%,.,0%
COc1cccc(Nc2nc(-c3cccnc3)cs2)c1,?,?,.,4.8µM*,.,?
COc1cccc(OCc2ccc(Cl)cc2)c1C#N,0.71µM*,?,.,0.54µM*,.,0.56µM*
CC(Nc1ccc(-c2nc(-c3cccnc3)no2)cc1[N+](=O)[O-])c1ccccc1 (stereo not given),.,.,.,-1%,.,.
O=C(CCCC(=O)N1CCN(c2ccccc2F)CC1)c1ccccc1,?,?,.,27µM*,.,4.5µM*
COc1ccc(-n2c(C(C)(C)C)csc2=Nc2c(C)n(C)n(-c3ccccc3)c2=O)cc1,-2%,0%,-1%,4%,6%,5%
Cc1ccccc1C(=O)O/N=C(\N)c1cccc([N+](=O)[O-])c1,?,?,?,0.6µM*,?,4.5µM*
Cc1ccccc1NC(=O)Cn1c(=O)n(CCCC(=O)NCc2ccc3c(c2)OCO3)c(=O)c2ccccc21,.,.,.,-1%,-11%,.
CN(C)c1ccc(/C=C/C(=O)c2ccc3c(c2)OCO3)cc1,?,?,.,2.7µM*,.,?
C[N+](C)([O-])Cc1cc(-c2ccccc2)ccc1O,.,.,0%[7.66 µM],.,-13%[9.22 µM],.
Cc1ccc(-c2cn3cccc(C)c3n2)cc1NS(=O)(=O)c1ccccc1,.,.,.,17µM*,23%,.
COc1ccc(NC(=O)c2ccccn2)cc1,0.5µM*,?,13µM*,2.7µM*,1.6µM*,?
COc1cc2c(cc1OC)-c1cc(NC3CC3)nc(=O)n1CC2,-2%,?,0%,3%,14µM*,3%
CCN(CC)c1ccc2cc(-c3nc4ccccc4[nH]3)c(=O)oc2c1,0.28µM*,0.15µM*,?,0.076µM*,0%,0.1µM*
COc1ccccc1-n1cnc2cc(NC(C)=O)ccc21,-1%,11%,-1%,1%,17%,1%
O=C(COC(=O)/C=C/c1cccc(C(F)(F)F)c1)NC(=O)NCc1ccco1,.,2%,.,.,.,.
NNc1nc(Nc2ccccc2)nc(Nc2ccccc2)n1,9%,-2%,-2%,?,-4%,0%
CCC(=O)Nc1cccc(-c2nc3ccccc3o2)c1,10%,11%,4%,?,14%,24%
Cc1ccc(N2CC(NC(=O)C3CC3)CC2=O)cc1C (stereo not given),.,.,.,0%,.,.
COc1ccccc1NC(=O)CSc1nnc(NC(=O)Nc2ccc(C)cc2)s1,.,.,.,2.1µM*,.,.
CC(OC(=O)Cn1cnc2c1c(=O)n(C)c(=O)n2C)C(=O)NC(C)c1ccc(Cl)cc1Cl (stereo not given),-6%,0%,.,7%,.,0%
COc1cc(CC(=O)OCC(=O)NCc2ccco2)cc(OC)c1OC,.,2%,.,.,.,.
COc1cccc(CNC(=O)Cn2c(=O)c3cccn3c3ccccc32)c1,18%,-1%,.,-1%,.,4%
O=[N+]([O-])c1ncccc1OCc1ccc(Cl)c(Cl)c1,?,18µM*,.,24µM*,.,?
